For 23 compounds, Potency results are on record in PubChem BioAssay AID2514 (National Center for Advancing Translational Sciences (NCATS), 2010).

Each structure is given as a SMILES string. Where “and” joins values, the source holds several entries; their conditions need not be identical. Equal entries are not always repeated. Inconclusive results are not listed. Calls of active or inactive are those of the source. Calls follow the shape of the dose curve; as a rule, active = well fitted activation curve with a large enough effect; inconclusive = small, poorly fitted or top-dose-only effect; inactive = no such curve, though single readings can be large or run the other way.

The nature of the assay: Confirmation Concentration-Response Assay for Enhancers of SMN2 Splice Variant Expression for Probe SAR. As to conditions: HEK293 SMN2 exon7 splicing luciferase reporter, luminescence; series mostly up to 46.1 µM. From the text: NIH Chemical Genomics Center [NCGC] NIH Molecular Libraries Probe Production centers Network [MLPCN] MLPCN Grant: R03 MH084179-01 Assay Submitter (PI): Elliot Androphy NCGC Assay Overview: Spinal muscular atrophy (SMA) is caused by insufficient levels of the survival motor neuron protein SMN. The SMN locus on chromosome 5q13 contains two inverted copies of SMN called SMN1 and SMN2 which are 99% identical at the amino acid level. SMN1 is a fully functional protein and SMN2 skips exon 7 90% of the time. Skipping of exon 7 produces non-functional protein product. 10% of the SMN2 protein includes exon 7 and is fully functional. In the SMA disease state, mutations in the SMN1 locus are the cause of the disease state. Because only 10% of SMN2 is of the fully functional form, it is not sufficient to overcome the deficiency produced by the loss of the SMN1 product. A therapy that either increase the amount of SMN2 product made or to increase the inclusion of exon 7 has been proposed for the treatment of SMA. We have designed an assay to identify small molecules that can increase the amount of functional SMN2 product by appending a luciferase reporter gene after the native SMN2 gene, such that inclusion of exon 7 in the expressed product places the luciferase sequence in frame, thus generating functional luciferase enzyme.
NCGC Assay Protocol Summary: This screen utilizes a luciferase reporter gene assay, combining the promoter with the major portion of the native SMN2 cDNA (exons 1 -7, intron 8 , exon 8 fused to luciferase) stably expressed in HEK293 cells. Compounds that increase luciferase signal presumably enhance expression of the functional SMN2 splice variant. Passaging media contained DMEM w/ glutamax (+phenol red) 10% FCS, 1x pen/strep, 200 ug/ml hygro, 1x sodium pyruvate. Assay media contained DMEM w/ glutamax (-phenol red) 10% FCS, 1x pen strep, 1x pyruvate Sequence, Parameter, Value, Description (1) Cells, 5 uL, 2000 cells/well, 1536 TC treated White solid bottom plate (2) Time, 10-12 hours, 37C 5% CO2 (3) Compound, 23 nl, MLSMR Library (4) Control Compound, 23 nL, Sodium butyrate st 4.5mM (final) conc (5) Time, 30-36 hours, 37C 5% CO2 (6) Reagent, 3 ul, One Glo (TM) from Promega (7) Time, 5-15 minutes, Room temp (8) Detector, Viewlux: luminescent read, 60 second integration, high speed 2x binning Keywords: Spinal muscular atrophy, SMA, SMN2, high throughput screening, MLSMR, MLPCN, NIH Roadmap, qHTS and NCGC
As for `NC(=O)C1CCN(c2nc(-c3cc4ccccc4o3)cs2)CC1`, the Potency was 8.67 µM (active). As for `Cc1ccc(-c2csc(N3CCC(C(N)=O)CC3)n2)cc1`, the figure is 0.772 µM (active). Regarding `NC(=O)C1CCN(c2nc(-c3ccccc3Br)cs2)CC1`, the Potency entry is “inactive”. Regarding `Cn1ccc2cc(-c3csc(N4CCC(C(N)=O)CC4)n3)ccc21`, the Potency was 4.34 µM (active). The same measure for `CN(C)c1ccccc1-c1csc(N2CCC(C(N)=O)CC2)n1`: “inactive”. Take `NC(=O)C1CCN(c2nc(-c3ccc(Br)cc3)cs2)CC1`: the Potency is 708 nM (active) and 772 nM (active). Regarding `NC(=O)C1CCN(c2nc(-c3ccc(F)cc3)cs2)CC1`, the Potency is 3.45 µM (active).

Consider `CS(=O)(=O)c1cccc(-c2csc(N3CCC(C(N)=O)CC3)n2)c1`, for which the Potency entry was “inactive”. In the case of `NC(=O)C1CCN(c2nc(-c3ccccc3C(F)(F)F)cs2)CC1`, the Potency entry was “inactive”.

Regarding `CC(=O)c1cccc(-c2csc(N3CCC(C(N)=O)CC3)n2)c1`, the Potency is 3.87 µM (active). `CN(C)c1cccc(-c2csc(N3CCC(C(N)=O)CC3)n2)c1`: the Potency was 0.688 µM (active).

For `NC(=O)C1CCN(c2nc(-c3ccc4occc(=O)c4c3)cs2)CC1`, the Potency was 7.72 µM (active).

`CC(=O)c1ccc(-c2csc(N3CCC(C(N)=O)CC3)n2)cc1`: the Potency was 7.72 µM (active). Regarding `NC(=O)C1CCN(c2nc(-c3ccccc3-c3ccccc3)cs2)CC1`, the Potency result is “inactive”. On to `COc1ccc(-c2csc(N3CCC(C(N)=O)CC3)n2)cc1`, for which the Potency was 4.34 µM (active). Take `NC(=O)C1CCN(c2nc(-c3ccccc3F)cs2)CC1`: the Potency is 1.37 µM (active). For the compound `NC(=O)C1CCN(c2nc(-c3cccnc3)cs2)CC1`, the Potency result was “inactive”. The same measure for `NC(=O)C1CCN(c2nc(-c3cccc(N)c3)cs2)CC1`: “inactive”; for `NC(=O)C1CCN(c2nc(-c3cccs3)cs2)CC1`: 7.72 µM (active); for `NC(=O)C1CCN(c2nc(-c3ccc4ccccc4c3)cs2)CC1`: 4.87 µM (active).

Take `CS(=O)(=O)c1ccccc1-c1csc(N2CCC(C(N)=O)CC2)n1`: the Potency entry was “inactive”. As for `Cc1noc(C)c1-c1csc(N2CCC(C(N)=O)CC2)n1`, the entry is “inactive”; as for `NC(=O)C1CCN(c2nc(-c3ccc4c(c3)OCCO4)cs2)CC1`, 0.688 µM (active).
